Data on nine compounds can be found in PubChem BioAssay (NCI).

Assay [1] can be described thus: NCI Yeast Anticancer Drug Screen. Data for the rad50 strain (AID 155).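 Note: 0% = growth of vehicle-only cultures of the same strain.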 The following applies: S. cerevisiae rad50 strain growth inhibition, stronger effect = higher value. An outline of the steps: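 Vehicle-treated cultures provide the reference for the growth inhibition reported for compound-exposed, repair-deficient yeast.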
Assay [2] in a line: NCI Yeast Anticancer Drug Screen. Data for the mec2-1 strain (AID 157). The following applies: S. cerevisiae mec2-1 strain, stronger effect = higher value. Put shortly:
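Growth inhibition is read against vehicle-treated controls after compound exposure of the mec2-1 yeast strain, which is defective in DNA damage repair or cell cycle control.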

A short description of assay [3]: NCI Yeast Anticancer Drug Screen. Data for the sgs1 mgt1 strain (AID 161).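 Note: 0% = growth of cultures given vehicle only.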 The following applies: S. cerevisiae sgs1 mgt1 strain, stronger effect = higher value. Put shortly:
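Compounds are added to genetically altered yeast, and growth is compared with cultures given vehicle alone to give percent inhibition.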

Assay [4] is described as follows: NCI Yeast Anticancer Drug Screen. Data for the cln2 rad14 strain (AID 165).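 Note: 0% = growth equal to vehicle treated cultures.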 The following applies: S. cerevisiae cln2 rad14 strain, stronger effect = higher value. An outline of the steps: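 Growth inhibition, relative to vehicle-treated controls, is the read-out. The test organism is a yeast strain with defined genetic alterations, cln2 rad14.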
Assay [5] in a line: NCI Yeast Anticancer Drug Screen. Data for the bub3 strain (AID 167). The following applies: S. cerevisiae bub3 mutant strain, stronger effect = higher value. Put shortly:
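Mutant yeast screening strain plus compound; vehicle-treated cultures serve as the 0% inhibition reference.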

Assay [6] in a line: NCI Yeast Anticancer Drug Screen. Data for the mlh1 rad18 strain (AID 175). The following applies: S. cerevisiae mlh1 rad18 strain growth inhibition, stronger effect = higher value. An outline of the steps:
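Cells of a genetically altered yeast strain, deficient in DNA damage repair, were treated with compound. Their growth was then compared with that of vehicle-treated cultures to give inhibition.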

The mark [7] stands for this setting: at 5.0 µM (retest, dose inferred, filed as 0.5).
Setting [8] is: at 50.0 µM (retest, dose inferred, filed as 5.0).

About 79,000 compounds went through this panel and 15% of them were active in at least one assay; those are over-represented in the sample as a whole. Values without a mark were called inactive. The source made the active and inactive calls. Cut-off read from the data, not from the text of the source: active = growth inhibition above about 70%; inactive = the rest.

Consider `C[N+](C)(C)CC1CCCC1=O` (configuration not stated), for which the growth inhibition is 18% in assay [1] (setting [7]); 70% (active) in assay [1] (setting [8]); 51.6% in assay [1] (at 50.0 µM); 16% in assay [2] (setting [7]); 59% in assay [2] (setting [8]); 21.3% in assay [2] (at 50.0 µM). The growth inhibition in assay [3] (setting [7]) is 13%; in assay [3] (setting [8]), 58%; in assay [3] (at 50.0 µM), 24.6%; in assay [4] (setting [7]), 11%; in assay [4] (setting [8]), 34%; in assay [4] (at 50.0 µM) it was 19.2%. Besides, the growth inhibition was 20% in assay [5] (setting [7]); 70% (active) in assay [5] (setting [8]); 8.15% in assay [5] (at 50.0 µM); 21% in assay [6] (setting [7]); 77% (active) in assay [6] (setting [8]); 22.6% in assay [6] (at 50.0 µM).

Regarding `CC(C)c1ccccc1OP(=S)(S)Oc1ccccc1C(C)C`, the growth inhibition is 4% in assay [1] (setting [7]); 38% in assay [1] (setting [8]); 82.8% (active) in assay [1] (at 50.0 µM); 5% in assay [2] (setting [7]); 24% in assay [2] (setting [8]); 2.75% in assay [2] (at 50.0 µM). Further, the growth inhibition in assay [3] (setting [7]) is 1%; in assay [3] (setting [8]) it was 45%; in assay [3] (at 50.0 µM), 72.8% (active); in assay [4] (setting [7]) it was 4%; in assay [4] (setting [8]), 54%; in assay [4] (at 50.0 µM), 87.3% (active). In addition, the growth inhibition is 0% in assay [5] (setting [7]); 54% in assay [5] (setting [8]); 37% in assay [5] (at 50.0 µM); 0% in assay [6] (setting [7]); 68% in assay [6] (setting [8]); 79% (active) in assay [6] (at 50.0 µM).

As for `C=CCc1cc(Cl)ccc1OC(=O)N(C)C`, the growth inhibition in assay [1] (setting [7]) is 5%; in assay [1] (setting [8]), -2%; in assay [1] (at 50.0 µM) it was -7.75%; in assay [2] (setting [7]), 5%; in assay [2] (setting [8]) it was -4%; in assay [2] (at 50.0 µM) it was 3.45%. For the same compound, the growth inhibition in assay [3] (setting [7]) is 5%; in assay [3] (setting [8]), -2%; in assay [3] (at 50.0 µM), -6.55%; in assay [4] (setting [7]), 6%; in assay [4] (setting [8]), -1%; in assay [4] (at 50.0 µM), -19.3%. Also, the growth inhibition is 0% in assay [5] (setting [7]); -21% in assay [5] (setting [8]); -11.8% in assay [5] (at 50.0 µM); 0% in assay [6] (setting [7]); -1% in assay [6] (setting [8]); 31.8% in assay [6] (at 50.0 µM).

For `CC1=CC(=O)c2c(O)cccc2C1=O`, the growth inhibition in assay [1] (setting [7]) is 18%; in assay [1] (setting [8]) it was 100% (active); in assay [1] (at 50.0 µM), 85.8% (active); in assay [2] (setting [7]) it was 29%; in assay [2] (setting [8]) it was 99% (active); in assay [2] (at 50.0 µM), 90.1% (active). Also, the growth inhibition in assay [3] (setting [7]) was 19%; in assay [3] (setting [8]) it was 99% (active); in assay [3] (at 50.0 µM), 92% (active); in assay [4] (setting [7]) it was 7%; in assay [4] (setting [8]) it was 99% (active); in assay [4] (at 50.0 µM), 90.3% (active). The growth inhibition in assay [5] (setting [7]) was 23%; in assay [5] (setting [8]), 99% (active); in assay [5] (at 50.0 µM), 90.5% (active); in assay [6] (setting [7]) it was 30%; in assay [6] (setting [8]), 98% (active); in assay [6] (at 50.0 µM) it was 89% (active).

For the compound `C[Se]C([Se]C)=C([Se]C)[Se]C`, the growth inhibition in assay [1] (setting [7]) was 9%; in assay [1] (setting [8]) it was 95% (active); in assay [1] (at 50.0 µM) it was 29.5%; in assay [2] (setting [7]), 3%; in assay [2] (setting [8]), 91% (active); in assay [2] (at 50.0 µM), 99% (active). For the same compound, the growth inhibition is -1% in assay [3] (setting [7]); 99% (active) in assay [3] (setting [8]); 52% in assay [3] (at 50.0 µM); 2% in assay [4] (setting [7]); 59% in assay [4] (setting [8]); 45.2% in assay [4] (at 50.0 µM). In addition, the growth inhibition was 5% in assay [5] (setting [7]); 92% (active) in assay [5] (setting [8]); -0.4% in assay [5] (at 50.0 µM); 1% in assay [6] (setting [7]); 94% (active) in assay [6] (setting [8]); 85.3% (active) in assay [6] (at 50.0 µM).

As for `CSCCC([NH-])C(=O)O.CSCCC([NH-])C(=O)O.[Zn+2]` (configuration not stated), the growth inhibition in assay [1] (setting [7]) was 2%; in assay [1] (setting [8]) it was 1%; in assay [1] (at 50.0 µM), 98.2% (active); in assay [2] (setting [7]), 1%; in assay [2] (setting [8]), 1%; in assay [2] (at 50.0 µM), 99.2% (active). The growth inhibition in assay [3] (setting [7]) was 2%; in assay [3] (setting [8]), -1%; in assay [3] (at 50.0 µM), 99.2% (active); in assay [4] (setting [7]) it was 4%; in assay [4] (setting [8]), -6%; in assay [4] (at 50.0 µM), 99.2% (active). Besides, the growth inhibition in assay [5] (setting [7]) was 4%; in assay [5] (setting [8]), 6%; in assay [5] (at 50.0 µM), 99% (active); in assay [6] (setting [7]) it was 4%; in assay [6] (setting [8]), 3%; in assay [6] (at 50.0 µM), 99.3% (active).

For `O=[N+]([O-])O.[In]`, the growth inhibition in assay [1] (setting [7]) was 9%; in assay [1] (setting [8]), 49%; in assay [1] (at 50.0 µM) it was 11.6%; in assay [2] (setting [7]) it was 17%; in assay [2] (setting [8]) it was 53%; in assay [2] (at 50.0 µM), 44.2%. For the same compound, the growth inhibition is 6% in assay [3] (setting [7]); 43% in assay [3] (setting [8]); 50.3% in assay [3] (at 50.0 µM); 3% in assay [4] (setting [7]); 22% in assay [4] (setting [8]); -24.1% in assay [4] (at 50.0 µM). Besides, the growth inhibition in assay [5] (setting [7]) is 11%; in assay [5] (setting [8]), 58%; in assay [5] (at 50.0 µM), -1.85%; in assay [6] (setting [7]), 13%; in assay [6] (setting [8]), 55%; in assay [6] (at 50.0 µM), 65.3%.

`CCC1(O)C(=O)OCc2c1cc1n(c2=O)Cc2cc3cc4c(cc3nc2-1)OCO4` (configuration not stated): the growth inhibition was 97% (active) in assay [1] (setting [7]); 92% (active) in assay [1] (setting [8]); 86.6% (active) in assay [1] (at 50.0 µM); 98% (active) in assay [2] (setting [7]); 96% (active) in assay [2] (setting [8]); 86.3% (active) in assay [2] (at 50.0 µM). Also, the growth inhibition in assay [3] (setting [7]) is 97% (active); in assay [3] (setting [8]), 96% (active); in assay [3] (at 50.0 µM) it was 85.2% (active); in assay [4] (setting [7]), 90% (active); in assay [4] (setting [8]), 91% (active); in assay [4] (at 50.0 µM), 73% (active). Further, the growth inhibition in assay [5] (setting [7]) is 92% (active); in assay [5] (setting [8]) it was 89% (active); in assay [5] (at 50.0 µM) it was 90% (active); in assay [6] (setting [7]) it was 93% (active); in assay [6] (setting [8]) it was 79% (active); in assay [6] (at 50.0 µM), 92.7% (active).

Consider `COc1cccc(C2N(Cc3ccc(N(CCCl)CCCl)cc3C)CCCN2Cc2ccc(N(CCCl)CCCl)cc2C)c1O`, for which the growth inhibition in assay [1] (setting [7]) is 7%; in assay [1] (setting [8]) it was 94% (active); in assay [1] (at 50.0 µM), 27.6%; in assay [2] (setting [7]), -2%; in assay [2] (setting [8]) it was 96% (active); in assay [2] (at 50.0 µM), 10.2%. Besides, the growth inhibition is -2% in assay [3] (setting [7]); 97% (active) in assay [3] (setting [8]); 64.5% in assay [3] (at 50.0 µM); -5% in assay [4] (setting [7]); 82% (active) in assay [4] (setting [8]); -12.6% in assay [4] (at 50.0 µM). Also, the growth inhibition in assay [5] (setting [7]) was -6%; in assay [5] (setting [8]) it was 89% (active); in assay [5] (at 50.0 µM) it was 0.75%; in assay [6] (setting [7]), 8%; in assay [6] (setting [8]) it was 93% (active); in assay [6] (at 50.0 µM), 40.1%.
